Source: PubChem BioAssay
“And” between values parts separate entries of the source, which are not always exact repeats. Equal values may be shown once. The source made the active and inactive calls. Unless noted, the rule behind the calls is not given here.

What was measured:
[1] = tested on: Wnt5a (protein binding on small-molecule microarray); assay: Wnt5a binders on small-molecule microarray, primary screen, biophysical, 635/667 nm fluorescence (AID 1142); conditions: 635 nm fluorescence, higher = more signal;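 note: fluorescence read at 667 nm with signal to noise per printed feature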
[2] = cell viability in Huh7 cells, primary screen, cytotoxicity control for HCV replication inhibitor project, CellTiter-Glo luminescence, basal, 48 h (AID 1143); conditions: Huh7 HCV replicon, higher = more signal, called active from +8 up or from −8 down;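 note: Huh7 hepatoma cells carrying a hepatitis C replication reporter with no stimulus; test concentration not given here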
[3] = P. aeruginosa biofilm formation inhibitors, primary screen, PAO1 strain, BacTiter-Glo luminescence, LB-PBS (AID 1144); conditions: 12 h, higher = more signal
[4] = CREB reporter modulators without forskolin, primary screen, cell-based, PC12, CRE-LacZ reporter, unstimulated (AID 1145); conditions: no forskolin, luminescence, 4.5 h, higher = more signal, called active from +8 up or from −8 down
[5] = CREB reporter modulators under forskolin, primary screen, cell-based, PC12, CRE-LacZ reporter, forskolin-stimulated (AID 1146); conditions: luminescence, 4.5 h, higher = more signal, called active from +8 up or from −8 down;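 note: PC12 cells with 6xCRE LacZ reporter stimulated by forskolin 10 µM; beta-galactosidase reporter signal reflecting CREB driven transcription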
[6] = molecular target: Streptavidin (Streptomyces avidinii) (UniProt P22629); assay: streptavidin binders on small-molecule microarray, primary screen, artefact control for SMM compound annotation, biophysical, 635/667 nm fluorescence (AID 1147); conditions: streptavidin binding, higher = more signal;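 note: signal reflects streptavidin binding to arrayed compounds as a control protein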
[7] = small-molecule binders of probe aInhba, primary screen, biochemical, small-molecule microarray, 635/667 nm fluorescence (AID 1148); conditions: higher = more signal;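 note: score merges 667nm spot fluorescence with signal-to-noise for antibody binding to printed compounds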
Torsin-1A (Homo sapiens) [8] = molecular target: Torsin-1A (Homo sapiens) (UniProt O14656); assay: torsin A binders from cell lysate, primary screen, small-molecule microarray, wild-type, 635/667 nm (AID 1149); conditions: COS7 hTOR1A-WT lysate, 635 nm fluorescence, higher = more signal
Torsin-1A (Homo sapiens) [9] = molecular target: Torsin-1A (Homo sapiens) (UniProt O14656); assay: small-molecule binders of mutant TOR1A in lysate, primary screen, cell lysate, small-molecule microarray, COS7 lysate, 635/667 nm fluorescence (AID 1150); conditions: COS7 hTOR1A mutant lysate, 635 nm fluorescence, higher = more signal;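 note: score pools 667 nm emission and signal to noise measuring lysate protein binding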
[10] = tested on: Sonic hedgehog protein (Shh); assay: small-molecule binders of Shh protein, primary screen, biochemical, small-molecule microarray, 635/667 nm fluorescence (AID 1151); conditions: small-molecule microarray binding, 635 nm fluorescence; higher = more signal;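 note: Shh protein binding to compounds spotted on small-molecule microarray slides; score combines spot fluorescence intensity with signal-to-noise across triplicate slides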
[11] = E. coli DRC41 culture turbidity changes, primary screen, E. coli filamentation inducer project, strain DRC41, OD650, 48 h (AID 1152);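 note: E. coli MC1000 strain DRC41 lacking acrAB efflux pump and sulA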; conditions: E. coli DRC41 (acrAB sulA), higher = more signal, called active from +8 up or from −8 down
[12] = small-molecule binders of probe aLefty1, primary screen, biochemical, small-molecule microarray, 635/667 nm fluorescence (AID 1153); conditions: higher = more signal;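 note: score merges spot fluorescence with signal-to-noise ratio from the scanned slide images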
[13] = PSAC antagonists in infected red cells, primary screen, cell-based, P. falciparum Indochina, OD700, 1 h (AID 1154); conditions: P. falciparum Indochina infected RBC osmotic lysis, higher = more signal, called active from +8 up or from −8 down
[14] = PSAC antagonists in infected red cells, primary screen, cell-based, P. falciparum Indochina, OD700, 2 h (AID 1155);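 note: lysis reports solute entry through the parasite surface anion channel PSAC; channel blockers reduce lysis of infected cells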; conditions: P. falciparum Indochina infected erythrocytes, osmotic lysis OD700; higher = more signal, called active from +8 up or from −8 down
[15] = osmotic lysis modulators in infected erythrocytes, primary screen, PSAC antagonist project, cell-based, P. falciparum Indochina, OD700, 3 h (AID 1156); conditions: higher = more signal, called active from +8 up or from −8 down
[16] = PSAC antagonists in infected red cells, primary screen, cell-based, P. falciparum Indochina, OD700, 18 h (AID 1157); conditions: P. falciparum Indochina infected erythrocytes, osmotic lysis OD700, 18 h; higher = more signal, called active from +8 up or from −8 down
[17] = modulators of S6 phosphorylation in cells, primary screen, cell-based, A549, cytoblot, luminescence, serum-stimulated (AID 1158); conditions: A549 phospho-S6 cytoblot, 5 h, higher = more signal;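 note: serum-stimulated A549 lung adenocarcinoma cells; signal is phosphorylated S6 detected by cytoblot immunostaining with HRP secondary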
[18] = molecular target: NADPH oxidase 2 (Homo sapiens) (UniProt P04839); assay: NOX2-dependent H2O2 signal modulators, primary screen, NOX inhibitor project, cell-based, HEK293-NOX2, PMA-stimulated, Amplex Red fluorescence (AID 1159); conditions: 45 min, higher = more signal, called active from +8 up or from −8 down; note: test concentration not given here
[19] = molecular target: NADPH oxidase 4 (Homo sapiens) (UniProt Q9NPH5); assay: NOX4-dependent H2O2 signal modulators, primary screen, NOX inhibitor project, cell-based, HEK293-NOX4, tetracycline-induced, Amplex Red fluorescence (AID 1160); conditions: 45 min, higher = more signal, called active from +8 up or from −8 down
[20] = molecular target: NADPH oxidase 5 (Homo sapiens) (UniProt Q96PH1); assay: NOX5-dependent H2O2 signal modulators, primary screen, NOX inhibitor project, cell-based, HEK293-NOX5, Amplex Red fluorescence (AID 1161); conditions: HEK293-NOX5, ionomycin, 45 min, higher = more signal
NADPH oxidase 5 (Homo sapiens), sequence (Q96PH1 whole entry, looked up): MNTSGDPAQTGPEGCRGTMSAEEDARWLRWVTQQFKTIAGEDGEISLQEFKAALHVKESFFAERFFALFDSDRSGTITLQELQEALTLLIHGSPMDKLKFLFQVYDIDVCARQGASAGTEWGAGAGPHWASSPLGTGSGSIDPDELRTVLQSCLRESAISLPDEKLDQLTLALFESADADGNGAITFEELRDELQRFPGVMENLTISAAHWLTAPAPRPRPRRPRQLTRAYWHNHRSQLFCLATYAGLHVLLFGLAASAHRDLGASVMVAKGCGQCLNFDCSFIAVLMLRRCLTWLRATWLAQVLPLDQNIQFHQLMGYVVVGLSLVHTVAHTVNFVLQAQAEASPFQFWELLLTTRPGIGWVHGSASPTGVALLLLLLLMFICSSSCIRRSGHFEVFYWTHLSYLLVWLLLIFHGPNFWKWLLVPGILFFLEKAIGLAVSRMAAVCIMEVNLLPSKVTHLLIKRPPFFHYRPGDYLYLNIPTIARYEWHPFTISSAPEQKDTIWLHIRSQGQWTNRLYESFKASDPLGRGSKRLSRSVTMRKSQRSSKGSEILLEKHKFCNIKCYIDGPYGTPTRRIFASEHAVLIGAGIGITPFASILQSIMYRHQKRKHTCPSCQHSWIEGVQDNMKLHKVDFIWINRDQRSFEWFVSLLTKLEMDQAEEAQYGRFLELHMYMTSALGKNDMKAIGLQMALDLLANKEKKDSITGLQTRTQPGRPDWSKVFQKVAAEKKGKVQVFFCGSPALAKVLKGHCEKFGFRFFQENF

NADPH oxidase 2 (Homo sapiens), sequence (P04839 whole entry, looked up): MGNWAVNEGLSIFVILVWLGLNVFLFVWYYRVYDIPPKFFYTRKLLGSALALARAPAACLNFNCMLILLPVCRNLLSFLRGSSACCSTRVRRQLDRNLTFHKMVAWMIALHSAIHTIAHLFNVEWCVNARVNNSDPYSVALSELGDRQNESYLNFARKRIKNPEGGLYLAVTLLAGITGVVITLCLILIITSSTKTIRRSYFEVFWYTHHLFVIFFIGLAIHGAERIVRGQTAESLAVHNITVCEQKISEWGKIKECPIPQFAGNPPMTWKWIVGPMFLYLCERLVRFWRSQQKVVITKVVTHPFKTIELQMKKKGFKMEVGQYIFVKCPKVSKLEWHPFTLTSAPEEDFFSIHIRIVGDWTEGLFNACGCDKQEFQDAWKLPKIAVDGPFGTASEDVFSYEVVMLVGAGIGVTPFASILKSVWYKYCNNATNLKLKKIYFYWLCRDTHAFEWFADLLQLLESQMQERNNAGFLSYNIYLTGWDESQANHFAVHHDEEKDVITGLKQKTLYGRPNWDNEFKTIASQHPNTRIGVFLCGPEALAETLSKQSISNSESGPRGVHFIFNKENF
Streptavidin (Streptomyces avidinii), sequence (P22629 whole entry, looked up): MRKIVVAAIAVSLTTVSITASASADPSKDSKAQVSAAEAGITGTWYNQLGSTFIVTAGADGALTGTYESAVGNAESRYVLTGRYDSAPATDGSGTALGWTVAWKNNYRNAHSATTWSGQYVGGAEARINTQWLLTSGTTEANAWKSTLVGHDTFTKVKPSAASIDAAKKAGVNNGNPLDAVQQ
NADPH oxidase 4 (Homo sapiens), sequence (Q9NPH5 whole entry, looked up): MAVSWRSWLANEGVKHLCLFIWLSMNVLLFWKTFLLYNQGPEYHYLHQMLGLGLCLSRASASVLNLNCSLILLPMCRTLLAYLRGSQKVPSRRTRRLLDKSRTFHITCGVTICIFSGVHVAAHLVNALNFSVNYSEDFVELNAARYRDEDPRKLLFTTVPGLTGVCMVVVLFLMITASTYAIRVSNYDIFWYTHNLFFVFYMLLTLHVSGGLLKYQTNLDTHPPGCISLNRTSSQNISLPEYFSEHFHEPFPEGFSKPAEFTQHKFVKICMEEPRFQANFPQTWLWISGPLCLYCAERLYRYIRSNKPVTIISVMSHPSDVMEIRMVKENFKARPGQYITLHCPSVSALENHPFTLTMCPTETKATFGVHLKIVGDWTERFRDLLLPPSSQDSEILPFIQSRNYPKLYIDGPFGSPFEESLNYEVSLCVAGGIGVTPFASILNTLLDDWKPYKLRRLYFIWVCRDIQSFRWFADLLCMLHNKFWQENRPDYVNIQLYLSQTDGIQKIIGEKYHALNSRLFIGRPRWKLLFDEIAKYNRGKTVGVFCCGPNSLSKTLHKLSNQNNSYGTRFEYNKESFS
Torsin-1A (Homo sapiens), sequence (O14656 whole entry, looked up): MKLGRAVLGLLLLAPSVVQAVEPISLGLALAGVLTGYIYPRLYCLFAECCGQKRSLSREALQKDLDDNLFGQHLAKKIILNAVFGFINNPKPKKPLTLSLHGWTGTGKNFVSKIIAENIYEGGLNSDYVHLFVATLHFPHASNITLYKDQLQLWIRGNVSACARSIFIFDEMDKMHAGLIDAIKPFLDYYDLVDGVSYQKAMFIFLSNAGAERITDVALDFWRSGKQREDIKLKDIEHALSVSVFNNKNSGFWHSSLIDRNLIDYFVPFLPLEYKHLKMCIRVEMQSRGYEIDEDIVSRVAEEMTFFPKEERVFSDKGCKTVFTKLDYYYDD

Structure (SMILES)	composite z-score [1]	z-score [2]	z-score [3]	z-score [4]	z-score [5]	composite z-score [6]	composite z-score [7]	composite z-score (Torsin-1A (Homo sapiens) [8])	composite z-score (Torsin-1A (Homo sapiens) [9])	composite z-score [10]	z-score [11]	composite z-score [12]	z-score [13]	z-score [14]	z-score [15]	z-score [16]	z-score [17]	z-score [18]	z-score [19]	z-score [20]
C=CCN(Cc1ccccc1)C(=O)C1N(C(C)(C)CO)C(=O)C2C(C(=O)O)C3C=CC21O3 (stereo not given)	-0.578 and -0.945	0.283 (inactive) and 0.582 (inactive)	1.51 (inactive) and -1.52 (inactive)	-0.224 (inactive) and -1.57 (inactive)	-0.141 (inactive) and -0.418 (inactive)	-1.56 and -1.49	-0.231 and -0.213	-0.396 and -3.85	-1.19 and -2.15	-1.17 and -1.73	-0.511 (inactive) and 1.45 (inactive)	-0.144 and -0.779	0.0247 (inactive) and -0.244 (inactive)	0.0843 (inactive) and -0.355 (inactive)	-1.15 (inactive) and -0.742 (inactive)	-0.255 (inactive) and -0.354 (inactive)	0.0613 and -0.122	0.515 (inactive) and 0.043 (inactive)	0.0722 (inactive) and 0.185 (inactive)	0.793 and -0.0303
C=CCN(CCCC)C(=O)C1N(CCCCCCO)C(=O)C2C(C(=O)O)C3C=CC21O3 (stereo not given)	-0.718 and -0.319	0.427 (inactive) and 0.424 (inactive)	0.759 (inactive) and 2.36 (inactive)	0.0645 (inactive) and -0.769 (inactive)	0.149 (inactive) and 0.147 (inactive)	-1.46 and -1.12	-0.35 and -0.312	1.31 and -1.36	-2.04 and -2.49	-1.18 and -1.43	-0.91 (inactive) and -0.81 (inactive)	-0.31 and -0.101	0.153 (inactive) and -0.368 (inactive)	-0.0395 (inactive) and 0.354 (inactive)	-0.661 (inactive) and -0.802 (inactive)	-0.11 (inactive) and -0.0605 (inactive)	-0.686 and -0.762	0.634 (inactive) and 0.835 (inactive)	-0.159 (inactive) and -0.18 (inactive)	0.75 and 1.01
C=CCN(C(=O)C(c1cccs1)N(C(=O)/C=C\C(=O)O)c1ccc(CCO)cc1)c1ccc(OC)cc1 (stereo not given)	-1.21 and -1.14	0.369 (inactive) and 0.0408 (inactive)	-2.25 (inactive) and -0.545 (inactive)	-0.358 (inactive) and 0.463 (inactive)	-0.308 (inactive) and 0.311 (inactive)	-1.31 and -0.93	-0.257 and -0.203	-3.35 and -2.12	0.425 and -1.7	-1.17 and -0.672	2.16 (inactive) and 0.76 (inactive)	-0.0186 and -0.229	1.73 (inactive) and -1.02 (inactive)	0.0371 (inactive) and -0.3 (inactive)	-0.0439 (inactive) and 0.347 (inactive)	0.454 (inactive) and -0.0131 (inactive)	0.749 and 0.862	-0.147 (inactive) and -0.268 (inactive)	-0.649 (inactive) and -1.34 (inactive)	0.137 and -0.261
COC(=O)C1=C2N(Cc3ccccc3)C(C)=C(C(=O)OC)[C@@H](c3ccccc3)N2C(=O)[C@](O)(C(=O)OC)C1	-0.0382 and -0.0845	-0.124 (inactive) and 0.0688 (inactive)	0.917 (inactive) and -0.22 (inactive)	2.08 (inactive) and 1.8 (inactive)	-1.03 (inactive) and -0.435 (inactive)	-0.302 and -0.327	-0.0736 and -0.0895	1.04 and 2.21	0.42 and 3.89	0.71 and 0.673	0.33 (inactive) and -0.579 (inactive)	-0.0694 and -0.189	1.6 (inactive) and 0.553 (inactive)	1.02 (inactive) and 0.676 (inactive)	0.878 (inactive) and -0.159 (inactive)	0.468 (inactive) and 0.318 (inactive)	-0.482 and -0.524	0.258 (inactive) and 0.184 (inactive)	0.64 (inactive) and 0.0139 (inactive)	0.932 and 0.724
C=C[C@H](C)[C@H](O)c1ccc(O)c2ccccc12	-0.455 and 0.247	-1.69 (inactive) and 0.651 (inactive)	-0.143 (inactive) and -0.287 (inactive)	0.833 (inactive) and 1.94 (inactive)	1.13 (inactive) and -0.456 (inactive)	-0.663 and -0.935	-0.206 and -0.182	-1.49 and -0.75	-0.0641 and 0.204	0.153 and 1.7	2.14 (inactive) and 2.25 (inactive)	-0.31 and -0.201	0.656 (inactive) and 0.845 (inactive)	-0.627 (inactive) and -0.531 (inactive)	-0.984 (inactive) and -0.529 (inactive)	-0.408 (inactive) and -1.21 (inactive)	1.13 and 0.885	-5.4 (inactive) and -5.09 (inactive)	-0.841 (inactive) and -0.878 (inactive)	0.582 and 1.17
C=CCN(Cc1ccccc1)C(=O)C(c1cccs1)N(C(=O)/C=C\C(=O)O)c1ccc(CCO)cc1 (stereo not given)	-1.26 and -0.913	0.735 (inactive) and 0.129 (inactive)	-0.732 (inactive) and -1.02 (inactive)	-0.0778 (inactive) and -0.0656 (inactive)	0.0736 (inactive) and -0.183 (inactive)	-1.73 and -2.16	-0.135 and -0.346	-2.97 and -2.57	-2.1 and -2.38	-1.14 and -0.843	0.906 (inactive) and 0.383 (inactive)	-0.0449 and -0.314	0.149 (inactive) and -0.674 (inactive)	-0.36 (inactive) and 0.526 (inactive)	0.0823 (inactive) and -0.0781 (inactive)	0.283 (inactive) and 0.306 (inactive)	1.84 and 0.284	-0.228 (inactive) and -0.269 (inactive)	-0.353 (inactive) and -0.512 (inactive)	-0.0714 and -0.0433
